Screening data deposited in PubChem by National Center for Advancing Translational Sciences (NCATS).
TRPV1 PAM: enhances activation of the human vanilloid receptor TRPV1; Q8NER1; hit rate 0.02% among 320,000; TRPV1-expressing cells, Fluo-8 calcium influx, capsaicin EC20 potentiation; potentiation, % at 8.33 µM; in the data active = potentiation above about 80%; inconclusive = between about 30% and that limit
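Fluo-8 calcium influx in TRPV1-expressing cells, kinetic read (ex 480/em 520 nm). Compound added and read 3 min for agonist activity, followed by capsaicin at EC20 final and 2 min further read for enhancement.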
D1 antagonist: antagonists of human D1 dopamine receptor; activity change, negative = inhibition, % at 10 µM; HEK293 TREx D1 cells, calcium flux, dopamine EC80; stronger effect = lower value; P21728; hit rate 3.2% among 360,000; in the data active = activity change below about -30%
Target sequence (P21728 whole entry, looked up): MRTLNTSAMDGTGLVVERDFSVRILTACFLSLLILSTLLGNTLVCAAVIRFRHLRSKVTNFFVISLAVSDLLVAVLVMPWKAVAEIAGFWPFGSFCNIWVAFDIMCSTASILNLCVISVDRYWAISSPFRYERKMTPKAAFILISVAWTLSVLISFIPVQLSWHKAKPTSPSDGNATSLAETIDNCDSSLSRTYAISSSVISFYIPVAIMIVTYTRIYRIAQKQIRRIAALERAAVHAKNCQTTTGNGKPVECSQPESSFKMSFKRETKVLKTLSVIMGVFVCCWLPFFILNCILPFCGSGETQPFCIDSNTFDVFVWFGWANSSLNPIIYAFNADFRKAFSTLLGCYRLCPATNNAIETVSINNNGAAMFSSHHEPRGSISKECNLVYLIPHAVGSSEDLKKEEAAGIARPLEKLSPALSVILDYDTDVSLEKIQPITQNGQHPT
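Cells carrying a force-coupled, tetracycline-inducible human D1 receptor report calcium flux. Each well gets a 10 s baseline, compound with 180 s monitoring, then an EC80 dopamine stimulus with a second 180 s kinetic read.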
TRPV1 ag: agonists of human vanilloid receptor 1 (TRPV1) | TRPV1-expressing cells, Fluo-8 calcium influx, agonist mode | Q8NER1 | activation, % at 8.33 µM | hit rate 0.19% among 320,000 | AID 540275; in the data active = activation above about 80%; inconclusive = between about 30% and that limit
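Fluo-8 calcium influx in TRPV1-expressing cells, kinetic read (ex 480/em 520 nm). Compound added and read 3 min for agonist activity, followed by capsaicin at EC20 final and 2 min further read for enhancement.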
D1 agonist: activates the human D1 dopamine receptor. P21728. HEK293 T-REx D1 cells, calcium flux, agonist mode. activation, % at 2 µM. hit rate 1% among 360,000. AID 504660; in the data active = activation above about 30%
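Tetracycline-induced HEK293 TREx D1 cells, force-coupled to calcium signalling, were dye-loaded with a no-wash calcium kit. Compound was pin-added after a 10 s baseline. Fluorescence was read kinetically at 1 cycle/s for 180 s, with calcium rises flagged as agonism.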
D1 potentiator: human D1 dopamine receptor positive modulation; P21728; HEK293 TREx D1 cells, calcium flux, dopamine EC20 potentiation; potentiation, % at 10 µM; hit rate 0.036% among 360,000; AID 504651; in the data active = potentiation above about 30%
Large screens that a line does not name were inactive. In the library only some 4.2% were active in any assay of this set; here they are far more common.

CCC(=O)N1c2ccccc2CC1C(=O)NCCc1ccccc1Cl (stereo unspecified)	none (no result: TRPV1 PAM, TRPV1 ag)
Cc1cc(=O)n2nc(N3CCCC(C(=O)Nc4ccc(C)c(C)c4)C3)sc2n1 (stereo unspecified)	TRPV1 PAM inconclusive, D1 antagonist -59
O=C(COc1ccc(Br)cc1CNC1CCCC1)Nc1ccccc1	TRPV1 PAM inconclusive, D1 agonist 34
CN(C(=O)COC(=O)c1ccc([N+](=O)[O-])cc1)c1ccccc1	none
COc1ccc(C)cc1NC(=O)Cn1c(=O)n(Cc2nc(C)no2)c(=O)c2ccccc21	none (no result: TRPV1 PAM, TRPV1 ag)
COc1cccc(NC(=O)Nc2nc(-c3ccc(OC)c(OC)c3)cs2)c1	D1 antagonist -40
O=C(CCCn1c(=O)c2cccn2c2cccnc21)NCc1ccccc1Br	none (no result: TRPV1 PAM, TRPV1 ag)
CCCc1nc2ccccc2c(C(=O)OCC(=O)Nc2ccc(S(=O)(=O)N3CCOCC3)cc2)c1CC	none (no result: D1 antagonist)
COC(=O)CSc1ncnc2scc(-c3ccccc3)c12	TRPV1 ag inconclusive
CCc1ccc(NC(=O)c2ccc3ncsc3c2)cc1	TRPV1 ag 85.7
COc1ccc(N2CCN(C(=O)CCc3c[nH]c4ccccc34)CC2)cc1	none
COc1ccc(CNCCC(c2ccc(OC(C)C)cc2)C(C)C)cc1OC (stereo unspecified)	D1 agonist 35
COCCNC(=O)C1CCN(Cc2cccc(OCc3ccccc3)c2)CC1	none
NC(=O)COC(=O)/C=C/c1ccc(S(=O)(=O)N2CCCCCC2)cc1	none
COc1ccc(-n2c(SCC(=O)NC3CCCCC3)nc3c([nH]c4ccccc43)c2=O)cc1	none (no result: TRPV1 PAM, TRPV1 ag)
Cc1ccc(C)c(N2CCN(C(=O)c3cccn3-c3nnc(N4CCCCC4)s3)CC2)c1	none (no result: TRPV1 PAM, TRPV1 ag)
Cc1cccc(N(CC(=O)NC2CCCC2)C(=O)CCCC(=O)Nc2ccccn2)c1	D1 antagonist -34.4
CCOC(=O)c1cccc(NC(=O)c2cc3sccc3n2C)c1	D1 antagonist -32
Cc1cc(=O)n2nc(N3CCCC(C(=O)NCCc4ccc(Cl)cc4)C3)sc2n1 (stereo unspecified)	D1 antagonist -35
C=CCOc1ccc(C2C(C(=O)c3ccco3)=C(O)C(=O)N2c2nnc(C)s2)cc1 (stereo unspecified)	D1 agonist 56.7
Cc1ccc(Cl)cc1NC(=O)CSc1ccc(C(=O)O)cn1	none (no result: TRPV1 PAM, TRPV1 ag)
Cc1ccc(C(=O)Nc2ccc(N3CCOCC3)cc2N2CCOCC2)cc1	D1 antagonist -69
COc1ccc(-c2nc3scc(CCNS(=O)(=O)c4c(C)noc4C)n3n2)cc1OC	none (no result: TRPV1 PAM, D1 antagonist, TRPV1 ag)
CC(C)(C)NS(=O)(=O)c1ccc(N2C(=O)c3ccccc3C2=O)cc1	none
COc1ccc(N(CC(=O)NC2CCCCC2)C(=O)CCC(=O)Nc2nc(C)cs2)cc1OC	D1 antagonist -45.4
CC(C)OP(=O)(c1ccc(N(C)C)cc1)C(Nc1ccccc1)c1cccnc1 (stereo unspecified)	D1 antagonist -31
Cc1ccc(C(OCC(O)CNC(C)c2ccccc2)c2ccccc2)cc1 (stereo unspecified)	D1 antagonist -38
O=[N+]([O-])c1ccc(C(c2sc3nc(-c4ccco4)nn3c2O)N2CCN(c3cccc(Cl)c3)CC2)cc1 (stereo unspecified)	none (no result: TRPV1 PAM, D1 antagonist, TRPV1 ag)
CCOc1ccc(N2CC(C(=O)NCC(=O)Nc3ccc(F)c(F)c3F)CC2=O)cc1 (stereo unspecified)	D1 antagonist -31.9
CCOc1ccc(OCC(=O)Nc2ccc(S(N)(=O)=O)cc2)cc1	D1 antagonist -34
Cc1cccc(C)c1NC(=O)CSc1nnc(-c2cnccn2)n1C	D1 antagonist -50.8
CC(C)c1nn2c(=O)cc(COC(=O)c3ccccc3NC(=O)c3cccs3)nc2s1	none (no result: TRPV1 PAM, TRPV1 ag)
Cc1ccnc(SCC(=O)Nc2sc3c(c2C#N)CCCC3)n1	D1 antagonist -33
COc1ccc(CCC(C)NCc2cc(OC)cc(OC)c2)cc1 (stereo unspecified)	none
COc1ccc(C(=O)Nc2nnc(SCC(=O)NCC3CCCO3)s2)cc1OC (stereo unspecified)	D1 antagonist -30
CCOC(=O)c1c(C)[nH]c(C)c1S(=O)(=O)N1CCCC(C(=O)N2CCN(c3cccc(Cl)c3)CC2)C1 (stereo unspecified)	none (no result: TRPV1 PAM, TRPV1 ag)
Cc1cc(O)c(-c2ccno2)cc1Cl	none
CC(C)N(Cc1ccccc1)C(=O)c1cc2ccc3cccnc3c2[nH]1	D1 antagonist -34 (no result: TRPV1 PAM, TRPV1 ag)
